Test results as given in PubChem BioAssay (EPA / NIEHS).
Several values for one entry are separate records, joined by “and”; a condition that tells them apart may be missing. Equal entries are not always repeated. Results filed as inconclusive are left out. Where a structure was tested more than once in an assay, its records may differ in their call. Activity calls are given as the source filed them. The calls were made as follows, unless noted: active = hit-call score of the fitted dose curve at least 0.9, where 1 is the maximum; inactive = score below 0.9.

Assays:
[1] = BSK_3C_SRB: Viability Assessment in the BioMAP Diversity Plus: 3C Assay (AID 2283023); settings: primary human endothelial cells (HUVEC);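 also: fitted both ways against DMSO so a hit may be signal rise or drop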
In short: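 Primary human umbilical vein endothelial cells in the 3C system were read 24 h after compound dosing. Total protein was stained with 0.1% sulforhodamine B after 10% TCA fixation and read at 560 nm, with bidirectional fitting against DMSO as baseline.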

[2] = read-out: Matrix Metallopeptidase 1 (MMP1), MMP1 (gene 4312); test: BSK_BE3C_MMP1: BioMAP Diversity Plus: BE3C Assay for Matrix Metallopeptidase 1 (MMP1) Biomarker Activity (AID 2283024); settings: primary human bronchial epithelial cells; actives raise or lower the signal
In short: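 Human primary bronchial epithelial cells (BE3C system) dosed for 24 h; MMP-1 quantified by ELISA. Bidirectional fit against DMSO; cytotoxicity tracked in parallel cultures by SRB total-protein staining.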

[3] = BSK_3C_Vis: BioMAP Diversity Plus: 3C Assay for Morphology Visualization (AID 2283025); settings: primary human endothelial cells (HUVEC);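 also: fitted both ways so gain or loss versus DMSO counts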;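 as to AC50: light microscopy image of cell morphology used as background control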
In short: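 Human umbilical vein endothelial cell morphology was inspected by light microscopy 24 h after chemical dosing; scored bidirectionally relative to DMSO.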

[4] = BSK_4H_SRB: Viability Assessment in the BioMAP Diversity Plus: 4H Assay (AID 2283027); settings: primary human endothelial cells (HUVEC);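 as to AC50: curves fitted both ways versus DMSO so AC50 may be loss or gain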
In short: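 Absorbance at 560 nm of SRB-stained total protein served as the viability read-out in confluent primary human umbilical vein endothelium 24 h after chemical treatment. Curves were fitted bidirectionally against DMSO as negative control.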

[5] = read-out: Thrombomodulin, THBD (gene 7056); test: BSK_3C_Thrombomodulin: BioMAP Diversity Plus: 3C Assay for Thrombomodulin Biomarker Activity (AID 2283029); settings: primary human endothelial cells (HUVEC); actives raise or lower the signal
In short: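 Human umbilical vein endothelial cells were exposed to chemicals for 24 h; cell-surface thrombomodulin quantified by ELISA, with bidirectional fitting against DMSO baseline.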

[6] = read-out: Urokinase-type plasminogen activator receptor (uPAR), PLAUR (gene 5329); test: BSK_4H_uPAR: BioMAP Diversity Plus: 4H Assay for Urokinase-type plasminogen activator receptor (uPAR) Biomarker Activity (AID 2283030); settings: primary human endothelial cells (HUVEC); actives raise or lower the signal
In short: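 Primary human umbilical vein endothelial cells were exposed to chemical for 24 h before cell-surface uPAR was quantified by ELISA. Activity was fitted bidirectionally against the DMSO negative control baseline.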

[7] = read-out: Vascular endothelial growth factor receptor 2 (Homo sapiens) (UniProt P35968); test: BSK_4H_VEGFRII: BioMAP Diversity Plus: 4H Assay for Vascular endothelial growth factor receptor 2 (VEGFR2) Biomarker Activity (AID 2283031); settings: primary human endothelial cells (HUVEC); actives raise or lower the signal;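 as to AC50: cell-surface VEGFR2 protein level quantified by ELISA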
In short: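 Primary human umbilical vein endothelial cells in the BioMAP 4H system were dosed with test chemical, and 24 h later VEGFRII was measured by ELISA. Activity was fitted bidirectionally against DMSO as negative control and baseline.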

[8] = read-out: Human Leukocyte Antigen - DR isotype (HLADR), HLA-DRA (gene 3122); test: BSK_BE3C_HLADR: BioMAP Diversity Plus: BE3C Assay for Human Leukocyte Antigen - DR isotype (HLADR) Biomarker Activity (AID 2283032); settings: primary human bronchial epithelial cells; actives raise or lower the signal
In short: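 Human primary bronchial epithelial cells (BE3C system) exposed to compound for 24 hours; cell-surface HLA-DR measured by ELISA, fitted bidirectionally relative to DMSO. Total protein by SRB in parallel cultures tracked cytotoxicity.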

[9] = read-out: Vascular cell adhesion molecule 1 (VCAM1), VCAM1 (gene 7412); test: BSK_4H_VCAM1: BioMAP Diversity Plus: 4H Assay for Vascular cell adhesion molecule 1 (VCAM1) Biomarker Activity (AID 2283033); settings: primary human endothelial cells (HUVEC); actives raise or lower the signal
In short: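 Primary human umbilical vein endothelial cells, 4H stimulation system, treated for 24 h; cell-surface VCAM-1 quantified by ELISA. Bidirectional fitting against DMSO; cytotoxicity tracked by SRB total-protein staining in parallel cultures.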

[10] = read-out: Interferon-gamma inducible Protein 10 (IP10), CXCL10 (gene 3627); test: BSK_BE3C_IP10: BioMAP Diversity Plus: BE3C Assay for Interferon-gamma inducible Protein 10 (IP10) Biomarker Activity (AID 2283034); settings: primary human bronchial epithelial cells; actives raise or lower the signal
In short: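 Primary human bronchial epithelial cells, with IP-10 measured by ELISA 24 hours after chemical dosing. Bidirectional fit against DMSO; cytotoxicity checked by SRB total protein staining in parallel cultures.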

[11] = read-out: Monokine induced gamma interferon (MIG), CXCL9 (gene 4283); test: BSK_BE3C_MIG: BioMAP Diversity Plus: BE3C Assay for Monokine induced gamma interferon (MIG) Biomarker Activity (AID 2283035); settings: primary human bronchial epithelial cells; actives raise or lower the signal
In short: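 MIG level was determined by ELISA after 24 h chemical treatment of primary human bronchial epithelial cells. Values were fitted bidirectionally with DMSO as the negative control and activity baseline.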

[12] = read-out: Transforming growth factor beta 1 (TGFb1), TGFB1 (gene 7040); test: BSK_BE3C_TGFb1: BioMAP Diversity Plus: BE3C Assay for Transforming growth factor beta 1 (TGFb1) Biomarker Activity (AID 2283036); settings: primary human bronchial epithelial cells; actives raise or lower the signal
In short: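 Primary human bronchial epithelial cells dosed with chemical; TGF-b1 measured by ELISA 24 h after dosing. Bidirectional curve fitting against DMSO negative control; SRB total-protein staining in parallel cultures gauged cytotoxicity.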

[13] = read-out: Plasminogen activator inhibitor-1 (PAI1), SERPINE1 (gene 5054); test: BSK_BE3C_PAI1: BioMAP Diversity Plus: BE3C Assay for Plasminogen activator inhibitor-1 (PAI1) Biomarker Activity (AID 2283037); settings: primary human bronchial epithelial cells; actives raise or lower the signal
In short: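 Primary human bronchial epithelial cells (BE3C system) exposed 24 h; PAI-1 quantified by ELISA. Parallel sulforhodamine B staining of total protein flags cytotoxicity. Bidirectional fit versus DMSO.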

[14] = read-out: urokinase plasminogen activator (uPA), PLAU (gene 5328); test: BSK_BE3C_uPA: BioMAP Diversity Plus: BE3C Assay for urokinase plasminogen activator (uPA) Biomarker Activity (AID 2283038); settings: primary human bronchial epithelial cells; actives raise or lower the signal
In short: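 Human primary bronchial epithelial cells were exposed to chemical for 24 h, then uPA levels were measured by ELISA. Responses were fitted bidirectionally against DMSO as negative control and baseline. Parallel SRB staining of total protein gauged overt cytotoxicity.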

[15] = read-out: Urokinase-type plasminogen activator receptor (uPAR), PLAUR (gene 5329); test: BSK_BE3C_uPAR: BioMAP Diversity Plus: BE3C Assay for Urokinase-type plasminogen activator receptor (uPAR) Biomarker Activity (AID 2283039); settings: primary human bronchial epithelial cells; actives raise or lower the signal
In short: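 Primary human bronchial epithelial cells dosed for 24 h; uPAR quantified by ELISA with bidirectional fitting against DMSO. Overt cytotoxicity assessed in parallel cultures by SRB total-protein staining (0.1% SRB, 560 nm).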

[16] = read-out: Interleukin-6 (IL6), IL6 (gene 3569); test: BSK_CASM3C_IL6: BioMAP Diversity Plus: CASM3C Assay for Interleukin-6 (IL6) Biomarker Activity for (AID 2283040); settings: primary human coronary artery smooth muscle cells; actives raise or lower the signal
[17] = read-out: Tissue plasminogen activator (tPA), PLAT (gene 5327); test: BSK_BE3C_tPA: BioMAP Diversity Plus: BE3C Assay for Tissue plasminogen activator (tPA) Biomarker Activity (AID 2283041); settings: primary human bronchial epithelial cells; actives raise or lower the signal
In short: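 Primary human bronchial epithelial cells in the BE3C system, exposed to compound for 24 h. tPA was quantified by ELISA; DMSO served as baseline, with gain or loss of signal fitted. Cytotoxicity checked in parallel cultures by SRB total-protein staining.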

[18] = read-out: Interleukin-8 (IL8), CXCL8 (gene 3576); test: BSK_CASM3C_IL8: BioMAP Diversity Plus: CASM3C Assay for Interleukin-8 (IL8) Biomarker Activity (AID 2283042); settings: primary human coronary artery smooth muscle cells; actives raise or lower the signal;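 also: IL-8 protein level quantified by ELISA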
[19] = read-out: Human Leukocyte Antigen - DR isotype (HLADR), HLA-DRA (gene 3122); test: BSK_CASM3C_HLADR: BioMAP Diversity Plus: CASM3C Assay for Human Leukocyte Antigen - DR isotype (HLADR) Biomarker Activity (AID 2283043); settings: primary human coronary artery smooth muscle cells; actives raise or lower the signal;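 also: cell-surface HLA-DR protein level quantified by ELISA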
[20] = target: human Vitamin D Receptor (VDR), VDR (gene 7421) (UniProt P11473); test: ATG_VDR_TRANS: Attagene TRANS-FACTORIAL HepG2 Assay for human Vitamin D Receptor (VDR) (AID 2283022; active = hit-call score of the fitted dose curve at least 0.9, where 1 is the maximum)
human Vitamin D Receptor (VDR), VDR (gene 7421), sequence (P11473 whole entry, looked up, the tested form may be a part): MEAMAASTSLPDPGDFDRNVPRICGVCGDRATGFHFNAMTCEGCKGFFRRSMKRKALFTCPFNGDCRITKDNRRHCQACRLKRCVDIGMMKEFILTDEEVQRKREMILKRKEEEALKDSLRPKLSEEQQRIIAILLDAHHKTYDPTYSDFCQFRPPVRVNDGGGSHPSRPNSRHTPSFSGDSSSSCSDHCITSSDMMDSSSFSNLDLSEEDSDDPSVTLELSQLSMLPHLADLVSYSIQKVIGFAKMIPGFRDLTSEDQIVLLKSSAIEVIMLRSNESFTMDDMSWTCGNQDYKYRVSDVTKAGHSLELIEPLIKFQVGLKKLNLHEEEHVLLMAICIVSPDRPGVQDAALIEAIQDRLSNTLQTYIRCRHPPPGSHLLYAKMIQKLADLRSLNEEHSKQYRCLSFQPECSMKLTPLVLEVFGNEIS
In short: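 HepG2 cells were transiently transfected with multiple GAL4-UAS reporter units, so signal reflects exogenous chimeric receptor-Gal4 activity. After 24 h compound exposure, reporter mRNA was measured by RT-PCR, fluorescent labelling and capillary electrophoresis, fitted for gain of signal versus DMSO.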

Measured: AC50

c1ccc(-c2ccccn2)nc1
inactive: [1] | [2] | [3] | [4] | [5] | [6] | [7] | [8] | [9] | [10] | [11] | [12] | [13] | [14] | [15] | [16] | [17] | [18] | [19]

O=C(Cl)c1cc(C(=O)Cl)cc(C(=O)Cl)c1
active: [1] 20 µM | [2] 20 µM | [3] 12.5 µM | [4] 26.8 µM | [6] 20 µM | [8] 28.8 µM | [9] 14.8 µM | [10] 30.4 µM | [11] 39.1 µM | [13] 26.7 µM | [14] 20 µM | [15] 24.4 µM | [16] 26.1 µM | [17] 31.8 µM | [18] 30.3 µM | [19] 15.5 µM
inactive: [5] | [7] | [12]

N#[N+]c1ccc2c(S(=O)(=O)[O-])cccc2c1O
inactive: [20] | [1] | [2] | [3] | [4] | [5] | [6] | [7] | [8] | [9] | [10] | [11] | [12] | [13] | [14] | [15] | [16] | [17] | [18] | [19]

C=CC(=O)OCC(Br)CBr (configuration not stated)
active: [1] 32.5 µM | [3] 16.6 µM | [4] 31.6 µM | [6] 32.4 µM | [7] 37 µM | [8] 14.4 µM | [9] 20 µM | [10] 23.3 µM | [11] 31.4 µM | [16] 26 µM | [18] 30.4 µM | [19] 11.1 µM
inactive: [2] | [5] | [12] | [13] | [14] | [15] | [17]

CO[Si](OC)(OC)c1ccccc1
active: [19] 3.86 µM
inactive: [20] | [1] | [2] | [4] | [5] | [6] | [7] | [8] | [9] | [10] | [11] | [13] | [14] | [15] | [16] | [17] | [18] | [19]

O=C(c1ccc(O)cc1)c1ccc(O)cc1O
active: [2] 12.9 µM | [6] 9.72 µM | [8] 20 µM | [13] 13.2 µM and 12.6 µM
inactive: [1] | [2] | [4] | [5] | [6] | [7] | [8] | [9] | [10] | [11] | [14] | [15] | [16] | [17] | [18] | [19]

C=C[Si](OC(C)=O)(OC(C)=O)OC(C)=O
inactive: [1] | [2] | [4] | [5] | [6] | [7] | [8] | [9] | [10] | [11] | [13] | [14] | [15] | [16] | [17] | [18] | [19]

C=CCOCC(O)CCl (configuration not stated)
inactive: [20] | [1] | [2] | [3] | [4] | [5] | [6] | [7] | [8] | [9] | [10] | [11] | [12] | [13] | [14] | [15] | [16] | [17] | [18] | [19]

c1ccc2c(c1)ccc1ncccc12
active: [1] 14.3 µM | [3] 38.9 µM | [4] 20 µM | [6] 20 µM
inactive: [2] | [5] | [7] | [8] | [9] | [10] | [11] | [12] | [13] | [14] | [15] | [16] | [17] | [18] | [19]

c1ccc2c(c1)ccc1cc3c(ccc4ccccc43)cc12
inactive: [1] | [3] | [4] | [5] | [6] | [7] | [8] | [9] | [10] | [11] | [12] | [13] | [14] | [15] | [16] | [17] | [18] | [19]
active: [2] 0.015 µM | [3] 35.7 µM | [6] 0.267 µM

CC(C)C(=O)C(C)C
inactive: [1] | [2] | [3] | [4] | [5] | [6] | [7] | [8] | [9] | [10] | [11] | [12] | [13] | [14] | [15] | [16] | [17] | [18] | [19]
